# How the values were obtained:
# Experiment in all cases: DAPPL (digital affinity profiling via proximity ligation, sequencing); 10 mM Tris-HCl pH 7.5, 50 mM NaCl, 1 mM DTT, 4% glycerol, room temperature, 30 min; GST-TFs on glutathione beads, 16-mer random dsDNA library, 0.1% formaldehyde crosslink after washing; high values mean tight binding
# Conditions in all cases: protein: recombinant; tags: N-terminal GST; dsDNA, one strand shown
# FLI1 = target: T1, FLI1 (Homo sapiens, UniProt Q01543 1-452)
# T1 sequence: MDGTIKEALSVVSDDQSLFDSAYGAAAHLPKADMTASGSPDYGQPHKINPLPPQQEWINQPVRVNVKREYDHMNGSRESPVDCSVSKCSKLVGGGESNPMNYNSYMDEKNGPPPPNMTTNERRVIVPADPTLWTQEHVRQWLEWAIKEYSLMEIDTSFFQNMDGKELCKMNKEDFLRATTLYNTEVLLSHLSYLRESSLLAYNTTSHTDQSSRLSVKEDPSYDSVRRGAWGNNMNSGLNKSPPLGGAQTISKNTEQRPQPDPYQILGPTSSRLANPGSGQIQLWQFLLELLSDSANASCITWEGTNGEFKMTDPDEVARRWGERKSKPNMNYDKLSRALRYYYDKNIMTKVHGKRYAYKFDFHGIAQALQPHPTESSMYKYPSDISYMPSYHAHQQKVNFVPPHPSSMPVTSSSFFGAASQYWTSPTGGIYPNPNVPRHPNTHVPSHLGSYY
# How it was run: (§1)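 Human transcription factors carrying a GST fusion were produced in yeast, bound to glutathione beads, tagged with DNA barcodes and pooled together with a tag-only sample. Each pool was held with 200 nmole of a random double-stranded 16-mer DNA library in Tris/NaCl/DTT/glycerol buffer for 30 min at room temperature, then washed, crosslinked in 0.1% formaldehyde, proximity-ligated with BsaI/T4 ligase (1 h, 37 °C), PCR-amplified and sequenced on an Illumina NextSeq500. Binding signal is the read frequency of each hexamer for a given factor divided by its frequency in the tag-only sample.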
# ELK1 = target: T2, ELK1 (Homo sapiens, UniProt P19419 1-428)
# T2 sequence: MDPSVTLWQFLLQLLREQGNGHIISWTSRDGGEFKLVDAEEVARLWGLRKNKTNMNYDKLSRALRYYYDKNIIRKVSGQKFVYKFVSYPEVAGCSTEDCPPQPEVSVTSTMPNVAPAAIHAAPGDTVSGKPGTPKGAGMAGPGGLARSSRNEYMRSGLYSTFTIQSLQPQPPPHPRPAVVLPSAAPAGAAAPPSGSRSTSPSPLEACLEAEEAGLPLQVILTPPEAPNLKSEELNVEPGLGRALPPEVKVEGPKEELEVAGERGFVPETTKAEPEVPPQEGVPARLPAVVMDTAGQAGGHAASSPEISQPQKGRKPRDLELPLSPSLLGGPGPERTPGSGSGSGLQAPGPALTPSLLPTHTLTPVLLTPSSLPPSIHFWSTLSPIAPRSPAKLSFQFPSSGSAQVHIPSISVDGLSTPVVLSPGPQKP
# How it was run: as §1
# GABPA = target: T3, GABPA (Homo sapiens, UniProt Q06546 1-454)
# T3 sequence: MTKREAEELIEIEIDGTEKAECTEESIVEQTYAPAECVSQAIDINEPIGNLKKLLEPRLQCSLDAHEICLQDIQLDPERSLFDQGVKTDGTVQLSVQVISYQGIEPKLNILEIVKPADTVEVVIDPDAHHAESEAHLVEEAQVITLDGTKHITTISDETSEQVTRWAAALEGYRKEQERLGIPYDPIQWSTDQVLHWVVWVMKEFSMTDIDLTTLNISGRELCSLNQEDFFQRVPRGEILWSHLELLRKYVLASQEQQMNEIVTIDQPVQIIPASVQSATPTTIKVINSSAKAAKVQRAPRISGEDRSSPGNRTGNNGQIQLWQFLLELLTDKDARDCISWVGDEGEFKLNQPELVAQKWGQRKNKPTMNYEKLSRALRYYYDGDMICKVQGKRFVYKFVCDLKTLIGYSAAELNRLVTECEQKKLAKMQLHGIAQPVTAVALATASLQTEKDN
# How it was run: as §1
# ERG = target: T4, ERG (Homo sapiens, UniProt P11308 1-479)
# T4 sequence: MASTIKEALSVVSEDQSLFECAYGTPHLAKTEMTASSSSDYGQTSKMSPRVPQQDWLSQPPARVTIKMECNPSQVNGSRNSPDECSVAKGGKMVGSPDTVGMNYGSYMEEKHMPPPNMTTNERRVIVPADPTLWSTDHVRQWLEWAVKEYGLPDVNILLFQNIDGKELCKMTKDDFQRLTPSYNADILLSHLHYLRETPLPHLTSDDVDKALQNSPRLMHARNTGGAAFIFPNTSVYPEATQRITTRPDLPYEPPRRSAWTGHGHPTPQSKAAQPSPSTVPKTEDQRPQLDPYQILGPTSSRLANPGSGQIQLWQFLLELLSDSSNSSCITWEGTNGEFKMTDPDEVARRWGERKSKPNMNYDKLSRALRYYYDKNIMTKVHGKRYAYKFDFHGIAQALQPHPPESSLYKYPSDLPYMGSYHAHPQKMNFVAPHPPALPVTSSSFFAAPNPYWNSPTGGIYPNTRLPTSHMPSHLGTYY
# How it was run: as §1
# ELF1 = ELF1 (Homo sapiens, UniProt P32519 1-619)
# How it was run: as §1
# EHF = target: T5, EHF (Homo sapiens, UniProt Q9NZC4 1-300)
# T5 sequence: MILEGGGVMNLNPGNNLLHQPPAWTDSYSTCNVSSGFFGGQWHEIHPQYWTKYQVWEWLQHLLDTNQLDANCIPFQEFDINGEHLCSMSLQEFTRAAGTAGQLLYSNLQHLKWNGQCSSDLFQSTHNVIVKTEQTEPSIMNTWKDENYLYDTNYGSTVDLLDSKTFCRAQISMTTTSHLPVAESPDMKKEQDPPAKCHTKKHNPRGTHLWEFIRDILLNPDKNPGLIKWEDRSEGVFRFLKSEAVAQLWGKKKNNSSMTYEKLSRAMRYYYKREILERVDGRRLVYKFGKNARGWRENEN
# How it was run: as §1
# SPI1 = SPI1 (Homo sapiens, UniProt P17947 1-270)
# How it was run: as §1
# SPIB = SPIB (Homo sapiens, UniProt Q01892 1-262)
# How it was run: as §1
# ELK3 = target: T6, ELK3 (Homo sapiens, UniProt P41970 1-407)
# T6 sequence: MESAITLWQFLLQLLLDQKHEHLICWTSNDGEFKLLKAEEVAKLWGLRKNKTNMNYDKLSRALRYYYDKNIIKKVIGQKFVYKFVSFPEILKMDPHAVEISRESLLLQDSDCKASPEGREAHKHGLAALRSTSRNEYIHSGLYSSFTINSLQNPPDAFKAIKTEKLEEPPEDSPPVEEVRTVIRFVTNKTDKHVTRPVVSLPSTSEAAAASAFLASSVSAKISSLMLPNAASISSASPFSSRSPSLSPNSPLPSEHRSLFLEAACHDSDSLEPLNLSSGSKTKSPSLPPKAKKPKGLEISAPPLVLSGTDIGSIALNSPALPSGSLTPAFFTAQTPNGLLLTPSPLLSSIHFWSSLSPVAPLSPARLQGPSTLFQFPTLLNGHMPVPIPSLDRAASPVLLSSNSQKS
# How it was run: as §1
# FEV = target: T7, FEV (Homo sapiens, UniProt Q99581 1-238)
# T7 sequence: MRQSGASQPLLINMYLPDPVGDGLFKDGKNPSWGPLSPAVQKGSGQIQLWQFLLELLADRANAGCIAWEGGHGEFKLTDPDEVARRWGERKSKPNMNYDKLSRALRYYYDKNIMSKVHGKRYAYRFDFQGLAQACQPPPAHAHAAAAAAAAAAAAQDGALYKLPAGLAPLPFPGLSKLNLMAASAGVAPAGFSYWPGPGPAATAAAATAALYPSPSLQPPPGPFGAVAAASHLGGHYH
# How it was run: as §1
# ETV5 = ETV5 (Homo sapiens, UniProt P41161 1-510)
# How it was run: as §1
# ELF4 = ELF4 (Homo sapiens, UniProt Q99607 1-663)
# How it was run: as §1
# ETV1 = ETV1 (Homo sapiens, UniProt P50549 1-477)
# How it was run: as §1
# ERF = target: T8, ERF (Homo sapiens, UniProt P50548 1-548)
# T8 sequence: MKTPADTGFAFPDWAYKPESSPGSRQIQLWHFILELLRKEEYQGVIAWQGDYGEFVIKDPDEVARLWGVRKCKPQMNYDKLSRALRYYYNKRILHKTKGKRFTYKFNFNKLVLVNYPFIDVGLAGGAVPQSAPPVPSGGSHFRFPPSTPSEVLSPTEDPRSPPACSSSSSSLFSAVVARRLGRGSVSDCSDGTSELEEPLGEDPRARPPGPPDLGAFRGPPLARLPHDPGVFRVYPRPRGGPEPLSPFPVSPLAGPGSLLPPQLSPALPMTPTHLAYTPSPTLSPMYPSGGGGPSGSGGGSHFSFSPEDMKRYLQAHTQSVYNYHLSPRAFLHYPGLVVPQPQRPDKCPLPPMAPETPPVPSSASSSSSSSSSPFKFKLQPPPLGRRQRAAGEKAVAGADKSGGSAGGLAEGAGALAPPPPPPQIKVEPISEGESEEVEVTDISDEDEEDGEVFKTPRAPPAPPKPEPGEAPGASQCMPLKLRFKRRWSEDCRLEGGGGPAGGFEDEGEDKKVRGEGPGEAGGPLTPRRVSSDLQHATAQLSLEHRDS
# How it was run: as §1
# ETV3L = target: T9, ETV3L (Homo sapiens, UniProt Q6ZN32 1-361)
# T9 sequence: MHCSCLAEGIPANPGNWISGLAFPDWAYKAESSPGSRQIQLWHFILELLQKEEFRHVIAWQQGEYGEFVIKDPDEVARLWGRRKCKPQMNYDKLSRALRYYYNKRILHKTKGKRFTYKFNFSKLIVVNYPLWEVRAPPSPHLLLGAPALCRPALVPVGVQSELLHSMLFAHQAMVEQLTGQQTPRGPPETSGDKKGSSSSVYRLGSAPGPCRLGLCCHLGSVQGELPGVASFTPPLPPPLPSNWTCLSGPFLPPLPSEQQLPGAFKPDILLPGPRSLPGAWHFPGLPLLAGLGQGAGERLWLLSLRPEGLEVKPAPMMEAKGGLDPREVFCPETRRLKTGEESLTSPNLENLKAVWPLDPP
# How it was run: as §1
# ETS2 = target: T10, ETS2 (Homo sapiens, UniProt P15036 1-469)
# T10 sequence: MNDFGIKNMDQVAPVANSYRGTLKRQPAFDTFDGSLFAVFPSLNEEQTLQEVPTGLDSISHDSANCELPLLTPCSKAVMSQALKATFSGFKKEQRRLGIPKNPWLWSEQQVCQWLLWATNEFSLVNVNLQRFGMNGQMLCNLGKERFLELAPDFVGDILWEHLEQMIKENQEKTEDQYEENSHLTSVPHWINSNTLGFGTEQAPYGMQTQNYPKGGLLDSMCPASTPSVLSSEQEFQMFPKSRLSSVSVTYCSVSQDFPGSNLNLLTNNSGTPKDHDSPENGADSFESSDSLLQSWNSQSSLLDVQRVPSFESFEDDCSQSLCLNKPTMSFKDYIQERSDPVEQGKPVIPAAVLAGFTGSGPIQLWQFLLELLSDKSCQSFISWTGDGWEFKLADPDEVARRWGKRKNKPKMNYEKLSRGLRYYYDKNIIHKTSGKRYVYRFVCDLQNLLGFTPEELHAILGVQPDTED
# How it was run: as §1
# SPDEF = target: T11, SPDEF (Homo sapiens, UniProt O95238 1-335)
# T11 sequence: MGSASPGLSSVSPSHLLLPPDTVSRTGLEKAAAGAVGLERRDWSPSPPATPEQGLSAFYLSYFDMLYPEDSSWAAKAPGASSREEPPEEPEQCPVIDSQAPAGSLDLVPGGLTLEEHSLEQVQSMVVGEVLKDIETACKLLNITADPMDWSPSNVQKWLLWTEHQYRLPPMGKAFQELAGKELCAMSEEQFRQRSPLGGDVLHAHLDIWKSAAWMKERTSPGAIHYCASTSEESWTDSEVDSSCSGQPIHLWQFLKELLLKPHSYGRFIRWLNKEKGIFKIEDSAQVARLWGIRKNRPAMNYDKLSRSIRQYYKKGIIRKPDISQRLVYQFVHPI
# How it was run: as §1
# ETV3 = target: T12, ETV3 (Homo sapiens, UniProt P41162-2 1-143)
# T12 sequence: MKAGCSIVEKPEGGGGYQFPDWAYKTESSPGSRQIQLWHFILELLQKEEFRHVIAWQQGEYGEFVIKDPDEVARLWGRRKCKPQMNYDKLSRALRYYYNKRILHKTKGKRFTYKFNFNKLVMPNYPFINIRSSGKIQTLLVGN
# How it was run: as §1
# ETV6 = ETV6 (Homo sapiens, UniProt P41212 1-452)
# How it was run: as §1
# Sequence of ETV5 (P41161 whole entry): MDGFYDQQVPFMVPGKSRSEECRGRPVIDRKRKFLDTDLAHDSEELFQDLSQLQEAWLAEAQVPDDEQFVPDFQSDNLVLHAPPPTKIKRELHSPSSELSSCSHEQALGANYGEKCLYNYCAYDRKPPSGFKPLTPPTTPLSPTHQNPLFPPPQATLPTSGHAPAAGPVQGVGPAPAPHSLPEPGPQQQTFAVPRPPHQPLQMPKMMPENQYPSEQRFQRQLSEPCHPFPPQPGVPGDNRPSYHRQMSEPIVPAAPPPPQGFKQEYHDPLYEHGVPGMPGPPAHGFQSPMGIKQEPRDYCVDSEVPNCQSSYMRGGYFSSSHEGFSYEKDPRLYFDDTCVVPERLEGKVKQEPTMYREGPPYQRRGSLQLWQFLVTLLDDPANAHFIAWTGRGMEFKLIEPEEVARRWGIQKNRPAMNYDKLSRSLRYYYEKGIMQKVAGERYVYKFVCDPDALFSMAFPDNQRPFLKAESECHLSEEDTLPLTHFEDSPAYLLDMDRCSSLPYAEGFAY
# Sequence of ETV1 (P50549 whole entry): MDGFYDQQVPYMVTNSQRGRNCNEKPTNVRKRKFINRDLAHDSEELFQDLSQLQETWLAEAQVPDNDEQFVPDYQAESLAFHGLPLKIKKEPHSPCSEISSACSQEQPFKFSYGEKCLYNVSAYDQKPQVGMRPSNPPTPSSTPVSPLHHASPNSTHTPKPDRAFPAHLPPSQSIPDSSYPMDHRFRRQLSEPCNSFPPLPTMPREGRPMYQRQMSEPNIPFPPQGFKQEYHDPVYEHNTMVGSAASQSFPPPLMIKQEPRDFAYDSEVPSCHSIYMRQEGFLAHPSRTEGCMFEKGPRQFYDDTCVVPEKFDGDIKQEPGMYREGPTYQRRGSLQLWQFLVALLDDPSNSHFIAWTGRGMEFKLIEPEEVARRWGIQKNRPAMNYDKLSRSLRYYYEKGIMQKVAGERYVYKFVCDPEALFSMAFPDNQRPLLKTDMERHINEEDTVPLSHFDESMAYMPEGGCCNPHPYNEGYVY
# Sequence of ETV6 (P41212 whole entry): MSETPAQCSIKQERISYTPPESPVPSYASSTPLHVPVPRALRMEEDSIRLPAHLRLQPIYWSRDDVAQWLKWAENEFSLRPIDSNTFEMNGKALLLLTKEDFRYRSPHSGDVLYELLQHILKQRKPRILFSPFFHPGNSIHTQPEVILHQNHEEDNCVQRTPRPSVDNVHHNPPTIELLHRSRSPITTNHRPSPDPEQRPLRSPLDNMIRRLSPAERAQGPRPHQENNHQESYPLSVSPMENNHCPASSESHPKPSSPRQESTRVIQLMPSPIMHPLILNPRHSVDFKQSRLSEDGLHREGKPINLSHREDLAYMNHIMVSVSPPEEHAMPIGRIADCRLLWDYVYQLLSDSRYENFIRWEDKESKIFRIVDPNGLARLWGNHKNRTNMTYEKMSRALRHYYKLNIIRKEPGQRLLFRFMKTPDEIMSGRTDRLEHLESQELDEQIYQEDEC
# Sequence of SPIB (Q01892 whole entry): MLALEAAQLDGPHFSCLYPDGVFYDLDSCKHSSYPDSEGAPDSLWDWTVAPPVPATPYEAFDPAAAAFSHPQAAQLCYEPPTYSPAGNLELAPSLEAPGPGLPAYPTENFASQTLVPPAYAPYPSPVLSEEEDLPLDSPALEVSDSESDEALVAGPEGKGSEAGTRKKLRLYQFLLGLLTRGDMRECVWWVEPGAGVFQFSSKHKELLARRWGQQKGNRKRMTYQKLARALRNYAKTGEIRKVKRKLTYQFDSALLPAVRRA
# Sequence of ELF4 (Q99607 whole entry): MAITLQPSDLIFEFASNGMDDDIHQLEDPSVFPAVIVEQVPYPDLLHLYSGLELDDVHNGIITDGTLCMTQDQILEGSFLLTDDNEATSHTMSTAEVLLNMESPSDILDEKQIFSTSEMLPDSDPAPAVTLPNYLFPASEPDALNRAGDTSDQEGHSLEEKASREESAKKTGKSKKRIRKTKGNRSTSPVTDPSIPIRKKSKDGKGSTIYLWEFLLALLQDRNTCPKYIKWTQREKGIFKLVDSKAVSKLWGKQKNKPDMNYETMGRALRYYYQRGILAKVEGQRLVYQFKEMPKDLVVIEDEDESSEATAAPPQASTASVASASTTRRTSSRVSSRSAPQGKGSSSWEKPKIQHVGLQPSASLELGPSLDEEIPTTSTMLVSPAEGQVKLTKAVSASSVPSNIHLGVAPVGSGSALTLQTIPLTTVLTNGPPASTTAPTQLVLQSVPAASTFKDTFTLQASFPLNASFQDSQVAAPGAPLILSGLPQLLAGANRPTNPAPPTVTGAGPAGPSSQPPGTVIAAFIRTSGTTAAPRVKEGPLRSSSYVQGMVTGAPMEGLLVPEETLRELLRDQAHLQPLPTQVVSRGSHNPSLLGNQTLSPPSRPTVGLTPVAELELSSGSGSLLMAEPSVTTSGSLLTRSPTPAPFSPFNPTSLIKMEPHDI
# Sequence of ELF1 (P32519 whole entry): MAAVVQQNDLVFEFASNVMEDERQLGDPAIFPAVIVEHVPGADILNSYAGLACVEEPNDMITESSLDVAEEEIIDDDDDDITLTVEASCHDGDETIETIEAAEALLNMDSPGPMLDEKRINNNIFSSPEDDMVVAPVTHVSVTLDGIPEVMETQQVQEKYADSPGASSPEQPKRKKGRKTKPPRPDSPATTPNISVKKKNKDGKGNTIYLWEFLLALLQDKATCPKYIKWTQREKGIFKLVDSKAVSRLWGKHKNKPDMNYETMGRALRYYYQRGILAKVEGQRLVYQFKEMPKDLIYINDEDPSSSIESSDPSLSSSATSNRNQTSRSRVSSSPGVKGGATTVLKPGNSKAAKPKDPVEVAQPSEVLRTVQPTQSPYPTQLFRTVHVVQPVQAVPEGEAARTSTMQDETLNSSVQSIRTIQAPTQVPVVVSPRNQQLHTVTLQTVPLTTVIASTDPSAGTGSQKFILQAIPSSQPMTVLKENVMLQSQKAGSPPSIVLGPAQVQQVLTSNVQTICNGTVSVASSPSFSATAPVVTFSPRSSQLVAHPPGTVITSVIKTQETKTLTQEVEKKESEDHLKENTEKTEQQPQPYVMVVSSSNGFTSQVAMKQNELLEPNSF
sequence,measurement,setting,value
ATTGGC,binding signal,FLI1,"1.23 fold enrichment (6-mer frequency, TF over GST control)"
same,binding signal,ELK1,"1.11 fold enrichment (6-mer frequency, TF over GST control)"
same,binding signal,GABPA,"1.09 fold enrichment (6-mer frequency, TF over GST control)"
same,binding signal,ERG,"1.05 fold enrichment (6-mer frequency, TF over GST control)"
same,binding signal,ELF1,"1.13 fold enrichment (6-mer frequency, TF over GST control)"
same,binding signal,EHF,"1.15 fold enrichment (6-mer frequency, TF over GST control)"
same,binding signal,SPI1,"1.01 fold enrichment (6-mer frequency, TF over GST control)"
same,binding signal,SPIB,"1.13 fold enrichment (6-mer frequency, TF over GST control)"
same,binding signal,ELK3,"1.16 fold enrichment (6-mer frequency, TF over GST control)"
same,binding signal,FEV,"1.13 fold enrichment (6-mer frequency, TF over GST control)"
same,binding signal,ETV5,"1.07 fold enrichment (6-mer frequency, TF over GST control)"
same,binding signal,ELF4,"1.14 fold enrichment (6-mer frequency, TF over GST control)"
same,binding signal,ETV1,"1.11 fold enrichment (6-mer frequency, TF over GST control)"
same,binding signal,ERF,"1.15 fold enrichment (6-mer frequency, TF over GST control)"
same,binding signal,ETV3L,"1.18 fold enrichment (6-mer frequency, TF over GST control)"
same,binding signal,ETS2,"1.18 fold enrichment (6-mer frequency, TF over GST control)"
same,binding signal,SPDEF,"1.12 fold enrichment (6-mer frequency, TF over GST control)"
same,binding signal,ETV3,"1.09 fold enrichment (6-mer frequency, TF over GST control)"
same,binding signal,ETV6,"1.13 fold enrichment (6-mer frequency, TF over GST control)"

# Source: paper PMC7862700, “An all-to-all approach to the identification of sequence-specific readers for epigenetic DNA modifications on cytosine”
